LmPK inhibitor = qHTS Assay for Inhibitors of Leishmania Mexicana Pyruvate Kinase (LmPK); purified LmPK, Kinase-Glo ATP luminescence, 1 h; AID 1721, 2009; 0.37% of 290,000 active; Potency, µM (titrated, usually from 57.5 µM), inactives show at the top dose activity change, negative = inhibition, usual class: inhibitors; note: potency is the fitted concentration of half-maximal effect; % is set by controls: 0 for no effect and ±100 for the full control effect
Target sequence (Q27686 whole entry, looked up): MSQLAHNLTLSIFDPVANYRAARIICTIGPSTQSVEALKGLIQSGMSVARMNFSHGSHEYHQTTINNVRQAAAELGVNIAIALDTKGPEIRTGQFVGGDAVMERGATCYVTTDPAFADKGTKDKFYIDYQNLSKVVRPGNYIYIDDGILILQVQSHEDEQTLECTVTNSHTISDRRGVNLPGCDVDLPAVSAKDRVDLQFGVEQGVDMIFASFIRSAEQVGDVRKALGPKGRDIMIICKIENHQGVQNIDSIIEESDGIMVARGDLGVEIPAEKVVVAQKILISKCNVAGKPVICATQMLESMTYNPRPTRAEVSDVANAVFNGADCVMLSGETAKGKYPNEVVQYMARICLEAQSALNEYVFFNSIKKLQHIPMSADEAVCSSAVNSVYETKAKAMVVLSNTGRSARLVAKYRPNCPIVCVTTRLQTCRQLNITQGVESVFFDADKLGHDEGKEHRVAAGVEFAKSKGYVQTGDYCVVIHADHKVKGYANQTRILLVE
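ATP generated from ADP (0.1 mM) and PEP (0.5 mM) by 0.1 nM LmPK over 1 h at room temperature (pH 7.2 imidazole buffer) was detected by coupled luciferase luminescence. Values were normalized to uninhibited and no-enzyme wells.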
Cycloheximide cs = Cycloheximide Counterscreen for Small Molecule Inhibitors of Shiga Toxin; cell reporter, cycloheximide protein synthesis inhibition counterscreen; max response, %; 12% of 300,000 active; AID 2314, 2010; in the data active = max response mostly above about 13%, no sharp cut-off; inactive = mostly below about 14%; note: read at 38.3 µM for the half of the compounds with a filed dose; 0% is about no effect
Giardia FBPA inh = qHTS Assay for Inhibitors of Fructose-1,6-bisphosphate Aldolase from Giardia Lamblia | Potency, µM (highest dose often 59.6 µM), for the others: top-dose activity, negative = inhibition, hits mostly inhibitors | purified Giardia FBPA | 0.71% of 290,000 active; note: potency is the fitted concentration of half-maximal effect; % is set by controls: 0 for no effect and ±100 for the full control effect; nearly all actives have a fitted effect of over 55% in size
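Giardia FBPA (40 nM reagent) was preincubated 10 min at RT with compound (up to 57.5 uM final), then substrate plus GAPDH/TPI/NAD/arsenate coupling system with diaphorase/resazurin was added; resorufin fluorescence (525/598 nm) was read after 20 min.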
RE007 growth inh = qHTS Assay for Inhibitors of the HIV-1 protein Vpr; S. pombe RE007 Vpr strain, BacTiter-Glo ATP luminescence, 24 h; Potency, µM (highest dose often 92.2 µM), for inactives: top-dose activity change, negative = less growth, hits mostly inhibitors; 0.21% of 360,000 active; active = well fitted falling curve with a large enough effect; inconclusive = small, poorly fitted or top-dose-only effect; inactive = no such curve, though single readings can be large or run the other way; note: potency is the fitted concentration of half-maximal effect; % is set by controls: 0 for no effect and ±100 for the full control effect; nearly all actives have a fitted effect of over 50% in size
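Fission yeast RE007 carrying one integrated HIV-1 vpr copy, seeded at OD 0.01 in PMG+AL medium with 23 nL pinned compound. Grown 24 h at 30 degrees; viability read by BacTiter-Glo luminescence after 5 min.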
TbPYK inhibitor = qHTS of Trypanosoma Brucei Inhibitors; pyruvate kinase (Trypanosoma brucei), Q57TT1; TbPYK enzyme, Kinase-Glo Plus ATP luminescence, 45 min; Potency, µM (highest dose often 76.8 µM), for the others: at the top dose activity, negative = inhibition, usual class: inhibitors; 0.12% of 410,000 active; note: potency is the fitted concentration of half-maximal effect; % is set by controls: 0 for no effect and ±100 for the full control effect; nearly all actives have a fitted effect of over 50% in size
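T. brucei PYK with substrate was exposed to pin-transferred compounds across a concentration series, then started with 130 uM ADP (final). After 45 min at room temperature, Kinase-Glo Plus luminescence was read, normalized and curve-fitted.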
Shiga toxin inh = A qHTS for Small Molecule Inhibitors of Shiga Toxin; inhibition, % at 38.7 µM; 9.2% of 290,000 active; Vero cells, Shiga toxin protein synthesis inhibition reporter; in the data active = inhibition mostly above about 28%, no sharp cut-off; inactive = mostly below about 43%; note: 0% is about no effect
* = called active by the depositor; ? = inconclusive; . = no result shown; [ ] = remark or other dose. The entries come from a sample that favours hits as a whole. Unless noted, calls come from the whole dose curve; as a rule, active = well fitted curve in the direction sought with a large enough effect; inconclusive = small, poorly fitted or top-dose-only effect, or another doubt; inactive = no such curve, though single readings can be large; an effect the other way counts as inactive or inconclusive.

SMILES	LmPK inhibitor	Cycloheximide cs	Giardia FBPA inh	RE007 growth inh	TbPYK inhibitor	Shiga toxin inh
CCCNC(=O)CCC(=O)Nc1ncc(-c2ccc(C)cc2)n1C	-7.0%	24.7*	16.9%	-22.1%	3.7%	32.9*
CCCC[C@H]1CCCO[C@@](C(=O)NCc2ccccn2)(C(F)(F)F)C1	.	26.2	-3.2%	.	.	18.2
CC(=O)c1c(C)[nH]c(C(=O)Nc2ccc(C)c(C)c2)c1C	6.6%	36.3*	-6.0%	2.3%	-1.2%	65.4*
O=C1OC(/C=C/c2ccccc2)=NC/1=C/C=C/c1ccccc1	-3.7%	-0.7	7.9%	-1.9%	-11.5%	-10.0
CCCCc1nc2c(c3c1C[C@H](C)OC3)CN(C(=O)Cc1cccc(OC)c1)CC2	-2.5%[11.5 µM]	.	0.8%[12.9 µM]	.	.	.
O=C(Cn1ncc2c3ccccc3n(Cc3cccc(Cl)c3)c2c1=O)NC1CCCCCC1	.	.	.	.	-1.1%	.
CC(=O)c1ccc(NC(=O)c2nc(-c3ccccc3)n(-c3ccc(Cl)cc3)n2)cc1	.	.	.	.	-2.2%	.
c1ccc(C(c2ccccc2)c2nc(-c3cccnc3)no2)cc1	2.5%	-2.6	5.6%	15.2%	3.0%	-4.4
Cc1ccccc1NC(=O)COC(=O)c1ccc(S(C)(=O)=O)c([N+](=O)[O-])c1	-2.4%	13.5*	3.9%	-3.8%	-5.6%	11.3
Cc1nn2c(-c3cccnc3)ccnc2c1-c1ccccc1	4.6%	24.6*	5.8%	8.8%	2.0%	41.2*
C#CCN(CC=C)C(=O)c1ccc2nc(C3CCCCC3)oc2c1	0.1%	19.1*	-3.0%	-9.7%	-1.0%	57.1
COc1ccc(NC(=O)c2ccc3ccccc3c2)cc1	5.9%	36.7*	7.3%	8.6%	-4.9%	.
CNC(=O)NC(=O)C(C)OC(=O)c1c2c(nc3ccccc13)/C(=C/c1cccs1)CC2 (stereo not drawn)	-1.0%	32.4*	-9.3%	-6.5%	-11.3%	23.0*
C=C(C)CNC(=O)c1ccc2nc(Cc3ccc(OC)cc3)oc2c1	-8.7%	38.5*	-1.0%	-12.9%	-6.2%	39.2*
O=C(CNS(=O)(=O)c1ccccc1)N1CCc2ccccc2C1	6.3%	34.8*	12.6%	-5.8%	-4.3%	.
COc1ccc2nc3sc(C(=O)Nc4ccccc4F)cc3cc2c1	.	.	.	.	0.0%	.
O=c1c2ccccc2nc(N/N=C/c2ccc(O)cc2)n1O	?	2.6	-12.9%	-29.9%	3.0%	21.3
COc1ccc(CN2C(=O)N(c3ccc(C)cc3)C(=O)C2CC(=O)Nc2ccccc2)cc1OC (stereo not drawn)	.	.	.	.	-11.2%	.
O=C(NCCc1c[nH]c2ccccc12)c1cc([N+](=O)[O-])cc([N+](=O)[O-])c1	0.9%	1.5	-0.6%	-0.7%	3.1%	-2.7
CCCn1cnc2cc(NCc3ccc(Br)cc3)ccc21	5.4%	29.3*	4.9%	-19.4%	-21.1%	63.6*
O=C(Nc1ccc(F)cc1F)c1cc2n(n1)C(C(F)(F)F)C1CCCCC1N2 (stereo not drawn)	1.2%	29.6*	0.2%	-4.1%	-2.3%	83.9*
CCCCOc1ccc(-c2cnc3ccccc3n2)cc1	?	45.3*	0.7%	3.5%	-10.0%	59.9*
COC(=O)c1sc(NC(=O)Cc2cccs2)nc1C	-2.8%	33.4*	3.2%	11.6%	-3.5%	70.2*
C=C1C(CCl)(CCl)C2(Cl)C(Cl)C(Cl)C1(Cl)C2(Cl)Cl (stereo not drawn)	.	.	.	.	-1.3%	.
N#C/C(=C\c1ccco1)c1nc2ccccc2s1	-17.3%	70.4*	-3.7%	-26.0%	-9.6%	110.4*
SMILES	LmPK inhibitor	Cycloheximide cs	Giardia FBPA inh	RE007 growth inh	TbPYK inhibitor	Shiga toxin inh
Brc1ccc(-c2nc(-c3cccnc3)no2)o1	-8.5%	69.1*	5.0%	2.5%	-4.0%	111.5*
C(=C\c1ccccn1)/c1ccccn1	-20.5%	63.5*	-10.9%	6.6%	-1.6%	105.4*
COc1ccccc1C(=O)OCc1cc(=O)n2nc(C3CCCCC3)sc2n1	.	.	.	.	1.1%	.
Nc1nc(NCc2ccco2)nc(Nc2ccccc2)c1[N+](=O)[O-]	4.3%	-2.4	3.3%	-7.0%	2.7%	-6.0
CC(=O)CC(=O)Nc1ccc2ccccc2c1	-2.7%	24.2	-0.7%	.	2.7%	32.9
O=C(COC(=O)C1=Cc2ccccc2OC1)NCc1ccccc1	.	.	.	3.3%	2.0%	.
COc1ccccc1CN1CC(C(=O)N2CCCCO2)CCC1=O (stereo not drawn)	-0.9%	30.7*	.	-5.5%	-2.9%	70.7*
COC(=O)c1cc(OC)c(=O)c2c(OC)c(OC)ccc2c1	.	.	1.7%	.	.	.
O=C(CN1CCOCC1)Nc1nc(-c2ccccc2)cs1	6.4%	11.2	-10.6%	-5.0%	-2.1%	26.7
Cc1[nH][nH]c(=O)c1C(c1c(C)[nH][nH]c1=O)c1cn(C)c2ccccc12	-2.8%	6.1	2.81µM*	-5.8%	-5.7%	9.9
COc1ccc(-c2cnnc(N/N=C/c3ccc(O)c(O)c3)n2)cc1	-1.3%	30.4*	?	-27.3%	-6.6%	31.5
O=C(O)c1ccc(/C=N/Nc2ccc(F)cc2F)cc1	-21.8%	40.4*	7.1%	153.7%	-15.7%	131.2*
Cc1ccc(C(=O)N(c2ccccn2)C(C)c2ccco2)cc1C (stereo not drawn)	-6.7%	17.5*	5.7%	9.2%	0.7%	0.2
CCOC(=O)c1c(C)[nH]c(C(=O)Nc2ccc(NC(C)=O)cc2)c1C	3.7%	-2.9	0.4%	-17.9%	-2.8%	-8.8
CCOc1ccc(CCNC(=O)Cc2ccc(NC(=O)N3CCSc4ncccc43)cc2)cc1	.	.	.	.	1.2%[15.4 µM]	.
O=C(Nc1ccc(F)cc1F)c1cncc(Br)c1	-3.8%	8.4	1.9%	-17.6%	-9.8%	-1.9
CCc1ccc(NC(=O)CN2C(=O)c3cccc4cccc2c34)cc1	.	.	.	.	-4.3%	.
O=C(N/N=C/c1ccco1)c1ccccc1OCc1ccc(Br)cc1	-4.9%	33.1*	0.4%	11.0%	-2.3%	117.9*
Oc1ccccc1OCC(O)c1ccccc1 (stereo not drawn)	9.8%	7.4	-3.3%	-13.0%	-1.5%	2.9
O=C(NCCCn1ccnc1)c1cc(C2CC2)on1	0.6%	-3.5	-3.7%	2.0%	-0.7%	9.4
Cc1cccc2sc(NC(=O)Cn3cccc3)nc12	0.2%	-2.4	6.6%	13.5%	4.3%	7.6
COc1ccc(N(C)C(=O)c2cc(S(=O)(=O)N3CCc4ccccc43)cn2C)c(OC)c1	.	.	.	.	-5.6%	.
Cc1cc(C(=O)CN2C(=O)C3CC=CCC3C2=O)c(C)n1-c1ccccc1 (stereo not drawn)	-6.4%	57.8*	-3.6%	-3.5%	3.2%	111.4*
Oc1ccc2ccccc2c1C=NC12CN3CCN(CN(C3)C1)C2	-3.5%	7.6	14.1µM*	-9.1%	-2.0%	25.3
COc1ccc(/C=C/C2=NNC(=O)CC2)cc1	2.1%	26.6*	-0.5%	-8.3%	-2.7%	65.8
